Data taken from the supplement of paper PMC7411640.
Counter-ions that a name gives are not always drawn.

Tested on: MDA-MB-468
Experiment: phospho-S6 immunofluorescence (DAPI-normalised), per-plate z-score; higher = higher phospho-S6 signal (less pathway suppression)
Settings: co-treatment: lapatinib 1 uM; 24 h
Procedure: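 GPCR-targeted compound library (MedChemExpress HY-L006) tested on MDA-MB-468 PTEN-null TNBC cells in 384-well plates at 0.1, 1 or 10 uM, combined with vehicle, GDC0941 450 nM or lapatinib 1 uM, for 24 h. Phospho-S6 (S240/244) immunofluorescence normalised to DAPI and expressed as a per-plate z-score; values are the mean of biological triplicates.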

SMILES	phospho-S6 immunofluorescence (z-score)
CC(C[N+](C)(C)C)OC(N)=O (configuration not stated) [Bethanechol (chloride)] (compound 10 µM)	0.01
COCCc1ccc(OCC(O)CNC(C)C)cc1 (configuration not stated) [Metoprolol (Succinate)] (compound 10 µM)	-0.38
c1ccc2c(c1)OCC(CN1CCCCC1)O2 (configuration not stated) [Piperoxan (hydrochloride)] (compound 10 µM)	0.61
c1cc(CN2CCCNCCNCCCNCC2)ccc1CN1CCCNCCNCCCNCC1 [Plerixafor] (compound 10 µM)	0.01
C[C@@H](O[C@H]1OCCN(Cc2nn(P(=O)(O)O)c(=O)[nH]2)[C@H]1c1ccc(F)cc1)c1cc(C(F)(F)F)cc(C(F)(F)F)c1 [Fosaprepitant (dimeglumine)] (compound 10 µM)	-0.65
CCc1nc2c(C)nc(C)cc2n1-c1ccc(CCNC(=O)NS(=O)(=O)c2ccc(C)cc2)cc1 [Grapiprant] (compound 10 µM)	-0.15
COc1cc2nc(N3CCN(C(=O)C4CCCO4)CC3)nc(N)c2cc1OC (configuration not stated) [Terazosin (hydrochloride dihydrate)] (compound 10 µM)	0.9
NC(N)=Nc1nc(CSCCN/C=N/S(=O)(=O)c2ccc(Br)cc2)cs1 [Ebrotidine] (compound 10 µM)	-3.36
Cc1nn(C)c2c1C(c1ccc(C(F)(F)F)cc1)C(C#N)=C(N)O2 (configuration not stated) (compound 10 µM)	2.28
O=C1O[C@]2(CC[C@H](C(=O)Nc3ccn(-c4ccccc4F)n3)CC2)c2cnccc21 (compound 10 µM)	-0.47
Cc1noc(-c2ccc(-c3ccc(CC(=O)O)cc3)cc2)c1NC(=O)O[C@H](C)c1ccccc1 (compound 10 µM)	1.57
Cc1nc2n(c(=O)c1CCN1CCC(c3noc4cc(F)ccc34)CC1)CCCC2O (configuration not stated) [Paliperidone] (compound 10 µM)	0.36
COc1nc(C)nc(Cl)c1NC1=NCCN1 [Moxonidine] (compound 10 µM)	0.68
CN(C)CCC=C1c2ccccc2C=Cc2ccccc21 [Cyclobenzaprine (hydrochloride)] (compound 10 µM)	-0.8
COCc1nnc(N2CC(Oc3ccc(F)cc3Cl)C2)n1-c1ccc(OC)nc1 (compound 10 µM)	-0.91
C/C(=N\NC(=O)C(NC(=O)c1ccccc1)c1n[nH]c(=O)c2ccccc12)c1cccc(Br)c1 (configuration not stated) (compound 10 µM)	0.13

SMILES	phospho-S6 immunofluorescence (z-score)
C[C@H](NC(=O)CNC(=O)c1cccc(Cl)c1)c1ccccc1 (compound 10 µM)	0.45
CN1CCC(=C2c3ccccc3CCc3sccc32)CC1 [Pizotifen] (compound 10 µM)	-1.87
CNC(=C[N+](=O)[O-])NCCSCc1ccc(CN(C)C)o1 [Ranitidine (hydrochloride)] (compound 10 µM)	0.54
COC(=O)[C@H]1[C@H]2C[C@H]3c4[nH]c5ccccc5c4CCN3C[C@H]2CC[C@@H]1O [Rauwolscine (hydrochloride)] (compound 10 µM)	0.38
Cc1nc(C(=O)N2CCC[C@H]2Cc2nnc(-c3ccccc3)o2)c(-c2ccccc2F)s1 (compound 10 µM)	0.29
C[C@H](Cc1cc2c(c(C(N)=O)c1)N(CCCO)CC2)NCCOc1ccccc1OCC(F)(F)F [Silodosin] (compound 10 µM)	-0.02
CCOC(=O)N1CCC(=C2c3ccc(Cl)cc3CCc3cccnc32)CC1 [Loratadine] (compound 10 µM)	-0.82
CC(COc1ccccc1)N(CCCl)Cc1ccccc1 (configuration not stated) [Phenoxybenzamine (hydrochloride)] (compound 10 µM)	-0.04
CNS(=O)(=O)Cc1ccc2[nH]cc(CCN(C)C)c2c1 [Sumatriptan (succinate)] (compound 10 µM)	0.48
CN(C)CCC(c1ccc(Cl)cc1)c1ccccn1 (configuration not stated) [Chlorpheniramine (maleate)] (compound 10 µM)	-10.5
Cc1cccn2c(=O)c(C=C(C#N)c3nc4ccccc4s3)c(Oc3ccc(F)cc3)nc12 (compound 10 µM)	1.14
OC[C@@H](O)CN1CCN(c2ccccc2)CC1 [Levodropropizine] (compound 10 µM)	0.66
CC(N)(C(=O)O)c1ccc(C(=O)O)cc1 (racemic) (compound 10 µM)	0
Cc1cncc(CN2CCC(=C3c4ccc(Cl)cc4CCc4cccnc43)CC2)c1 [Rupatadine (Fumarate)] (compound 10 µM)	-2.09
C=CCc1ccccc1OCC(O)CNC(C)C (configuration not stated) [Alprenolol (hydrochloride)] (compound 10 µM)	-0.09
CN1CCN2c3ncccc3Cc3ccccc3C2C1 (configuration not stated) [Mirtazapine] (compound 10 µM)	0.99
